Measured values taken from PubChem BioAssay AID1159580 (chemical genetic matrix, 2015).
The campaign covered roughly 5,500 compounds. About 2,000 (36%) were called active. Inconclusive results (about 18%) are left out. Cut-off read from the data, not from the text of the source: active = normalized growth mostly below about 0.91 (no sharp cut-off); inconclusive = no clear call, values can overlap the other calls; inactive = mostly above about 0.92. The list shows a part of the results.

Assay: chemical genetic growth profiling, strain panel (AID 1159580);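 note: tested at 20 µM; growth read once vehicle control cultures reached saturation at 30 °C; 1 = growth at the plate median or of vehicle wells; lower values mean less growth of the strain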
Details: S. cerevisiae deletion strains, growth OD
[1] = locus YHR030C, strain SLT2, hits give low values
[2] = locus YHR079C, strain IRE1, hits give low values
[3] = locus YJL095W, strain BCK1, hits give low values
[4] = locus YJR066W, strain TOR1, hits give low values
[5] = locus YLR113W, strain HOG1, hits give low values
[6] = locus YNL183C, strain NPR1, hits give low values
[7] = locus YOR231W, strain MKK1, hits give low values
[8] = locus YPL256C, strain CLN2, hits give low values

Measured: normalized growth

OC1(C(F)(F)F)CC(C23CC4CC(CC(C4)C2)C3)=NN1 (centres undefined)
active: locus YAR019C, strain CDC15, hits give low values 0.867 | locus YBR136W, strain MEC1, hits give low values 0.889 | locus YBR160W, strain CDC28, hits give low values 0.891 | locus YDL028C, strain MPS1, hits give low values 0.847 | locus YDL101C, strain DUN1, hits give low values 0.897 | locus YDL108W, strain KIN28, hits give low values 0.892 | locus YDL132W, strain cdc53, hits give low values 0.872 | locus YDL214C, strain PRR2, hits give low values 0.642 | locus YDR052C, strain DBF4, hits give low values 0.882 | locus YDR226W, strain ADK1, hits give low values 0.859 | locus YDR477W, strain SNF1, hits give low values 0.505 | locus YER123W, strain YCK3, hits give low values 0.435 | locus YER133W, strain GLC7, hits give low values 0.57 | locus YFL009W, strain cdc4, hits give low values 0.851 | locus YFL029C, strain CAK1, hits give low values 0.876 | locus YFR019W, strain FAB1, hits give low values 0.527 | locus YFR028C, strain CDC14, hits give low values 0.86 | locus YGR040W, strain KSS1, hits give low values 0.497 | [1] 0.183 | locus YHR205W, strain SCH9, hits give low values 0.531 | locus YIL147C, strain SLN1, hits give low values 0.889 | [3] 0.163 | locus YJL157C, strain FAR1, hits give low values 0.655 | locus YJR016C, strain ILV3, hits give low values 0.891 | [4] 0.411 | locus YKL067W, strain YNK1, hits give low values 0.634 | locus YKL101W, strain HSL1, hits give low values 0.716 | locus YKL193C, strain SDS22, hits give low values 0.888 | locus YKL203C, strain TOR2, hits give low values 0.555 | [5] 0.578 | locus YLR133W, strain CKI1, hits give low values 0.655 | locus YLR403W, strain SFP1, hits give low values 0.469 | locus YML070W, strain DAK1, hits give low values 0.643 | locus YMR001C, strain CDC5, hits give low values 0.881 | locus YMR205C, strain PFK2 (second series), hits give low values 0.735 | locus YMR277W, strain FCP1, hits give low values 0.863 | locus YNL006W, strain LST8, hits give low values 0.892 | locus YNL020C, strain ARK1, hits give low values 0.659 | locus YNL161W, strain CBK1, hits give low values 0.898 | locus YNL207W, strain RIO2, hits give low values 0.867 | locus YNL222W, strain SSU72, hits give low values 0.876 | locus YNL307C, strain MCK1 (second series), hits give low values 0.565 | locus YOR061W, strain CKA2, hits give low values 0.17 | locus YOR119C, strain RIO1, hits give low values 0.521 | locus YOR329C, strain SCD5, hits give low values 0.901 | locus YPL031C, strain PHO85, hits give low values 0.471 | locus YPL153C, strain RAD53, hits give low values 0.517 | locus YPL204W, strain HRR25, hits give low values 0.477 | locus YPL209C, strain IPL1, hits give low values 0.89 | [8] 0.64 | locus YPR025C, strain CCL1, hits give low values 0.893 | strain TSCII, hits give low values 0.858
inactive: locus YBL105C, strain PKC1, hits give low values 0.905 | locus YBR135W, strain CKS1, hits give low values 0.898 | locus YDL017W, strain CDC7, hits give low values 0.913 | locus YDR054C, strain cdc34, hits give low values 0.88 | locus YFR003C, strain YPI1, hits give low values 0.905 | locus YGR052W, strain FMP48, hits give low values 0.62 | locus YGR092W, strain DBF2, hits give low values 0.487 | [2] 0.645 | locus YHR082C, strain KSP1, hits give low values 0.688 | locus YJL128C, strain PBS2, hits give low values 0.946 | locus YJR066W, strain TOR1 (second series), hits give low values 0.718 | locus YKL048C, strain ELM1, hits give low values 0.884 | [6] 0.618 | locus YOL078W, strain AVO1, hits give low values 0.893 | locus YOL136C, strain PFK27, hits give low values 0.715 | [7] 0.637 | locus YPR106W, strain ISR1, hits give low values 0.915 | locus YPR111W, strain DBF20, hits give low values 0.875 | strain NNK1, hits give low values 0.921

CC(=O)OCC(=O)[C@@]1(O)[C@@H](C)CC2C3CCC4=CC(=O)C=C[C@]4(C)[C@@]3(F)[C@@H](O)C[C@@]21C (some centres undefined)
inactive: [1] 1.06 | [2] 1.05 | [3] 1.01 | [4] 1 | [5] 0.994 | [6] 0.991 | [7] 1.05 | [8] 1.06
